The source of these data is PubChem BioAssay AID463173 (ICCB-Longwood Screening Facility, Harvard Medical School, 2010).

Out of some 52,000 compounds screened, about 4,300 (8.3%) were called active. This is one part of a sample in which actives are shown more often than they occur. Rule as the data show it: active = survival mostly below about 52% (no sharp cut-off); inactive = mostly above about 56%.

The experiment deals with DeltatarO mutant. Kind of experiment: S. aureus survival, RN4220 and DeltatarO strains – OD600, teichoic acid synthesis inhibitors, primary screen (AID 463173). The conditions noted are these: S. aureus RN4220 wild type/DeltatarO growth, OD600, 18 h, stronger effect = lower value, screened at 18.75 µg/mL (by protocol).
Take `Cc1nc2ccccn2c(=O)c1NC(=O)c1ccccc1Cl`: the survival was 131% (inactive).

`Cc1cc(O)c(C(c2ccccc2Cl)N2CCCCC2)c(=O)n1Cc1ccco1` (stereo not drawn): the survival is 76% (inactive).

As for `CCCc1cnc2c(c1SCC(=O)Nc1ccc([N+](=O)[O-])cc1)c(=O)n(C)c(=O)n2C`, the survival was 66% (inactive).

In the case of `COCCCN1C(=O)c2oc3ccccc3c(=O)c2C12C(=O)N(C)c1ccccc12` (stereo not drawn), the survival was 64% (inactive).

With `COc1ccc(-c2cn3cccnc3n2)cc1NC(=O)Cc1ccccc1`, the survival was 82% (inactive).

`COC(=O)c1c(NC(=O)CCCOc2ccccc2C)sc2c1CCC2`: the survival is 4% (active).

On to `Cc1ccc(-n2c(SCC(=O)c3ccccc3)nc3c([nH]c4ccccc43)c2=O)cc1`, for which the survival is -5% (active).

`CCOC(=O)c1ccccc1NC(=O)CSc1cc(C)[nH]c(=O)n1`: the survival was 88% (inactive).

With `Cc1cccn2c(=O)cc(COc3ccc(NC(=O)COc4ccc(F)cc4)cc3)nc12`, the survival was 89% (inactive).

In the case of `CCCN1C(=O)CN(C2CCCCCC2)C(=O)C1c1ccc(OCC)c(OC)c1` (stereo not drawn), the survival is 109% (inactive).

With `CCC(=O)Nc1ccccc1-c1nc2ccccc2n(C(CC)C(=O)Nc2cccc(Cl)c2)c1=O` (stereo not drawn), the survival was 24% (active).

For the molecule `Cc1cn2c(=O)cc(COC(=O)COc3ccc(C)c(C)c3)nc2s1`, the survival was 67% (inactive).

Regarding `CC(=O)Nc1ccc(-c2nnc(SCC(=O)c3ccc([N+](=O)[O-])cc3)o2)cc1`, the survival is 66% (inactive).

As for `CCOc1ccc(CCNC(=O)c2csc3c2CCCCC3)cc1`, the survival is 73% (inactive).

As for `Cc1ncc(CO)c2c1Oc1nc(-c3ccc(F)cc3)nc(SCC(=O)N3CCCCC3)c1C2`, the survival was 52% (inactive).

For the molecule `CCN(CC)c1ccc(NC(=O)Cn2ncc3c(C)n(Cc4ccccc4F)c(C)c3c2=O)c(C)c1`, the survival was 79% (inactive).

Turning to `Cc1cccc(-c2noc(-c3cccnc3NCc3ccco3)n2)c1`, the survival is 44% (active).

As to `COCCCNC(=O)CSc1nc2cc(OC)c(OC)cc2c2nc(-c3ccccc3)nn12`, the survival is 78% (inactive).

`Cc1ccc2nc(-c3cccs3)c(Nc3c(C)cccc3C)n2c1`: the survival was 35% (active).

`CCCSc1nnc2c(n1)OC(c1ccc(Br)s1)Nc1ccccc1-2` (stereo not drawn): the survival is 53% (inactive).

Consider `CC1Cc2ccccc2N1S(=O)(=O)c1nnc(NC(=O)c2ccccc2Br)s1` (stereo not drawn), for which the survival was 23% (active).

Consider `COc1cccc(C(=O)NC(=NCCc2c[nH]c3ccc(OC)cc23)Nc2nc(C)cc(C)n2)c1`, for which the survival is 55% (inactive).

With `N#C/C(=C\c1ccccc1F)c1nc2ccccc2c(=O)[nH]1`, the survival was 66% (inactive).

In the case of `COc1cccc(NC(=O)Cn2c(=O)n(-c3ccc(C)cc3)c(=O)c3ccc(C(=O)NCc4ccco4)cc32)c1`, the survival was 80% (inactive).

For `O=C(Nc1ccc(F)c(F)c1)c1cc(S(=O)(=O)NC2CCCC2)ccc1F`, the survival is 118% (inactive).

For the molecule `CC(C)(C)C1CCc2onc(C(=O)Nc3sc4c(c3C#N)CCCC4)c2C1` (stereo not drawn), the survival is 105% (inactive).

`CC(=O)Nc1cccc(-c2nc3ccccc3o2)c1`: the survival was 107% (inactive).

`COC(=O)C1=CN(CCCN2CCCC2=O)C=C(C(=O)OC)C1c1cccs1`: the survival is 77% (inactive).

Consider `COc1cc(C(CC(=O)Nc2cccc(C(C)=O)c2)N2Cc3ccccc3C2=O)cc(OC)c1OC` (stereo not drawn), for which the survival was 67% (inactive).

On to `Cc1cc2nc(-c3ccc(OCc4ccccc4Cl)cc3)cc(C(F)(F)F)n2n1`, for which the survival is 25% (active).

In the case of `c1ccc(CNc2nc3ccccc3c3nc(-c4ccccc4)nn23)cc1`, the survival is 54% (inactive).

Take `Cc1ccn2c(Nc3ccc4c(c3)OCCO4)c(-c3ccc(Cl)s3)nc2c1`: the survival is 102% (inactive).

For the molecule `Cc1ccccc1NC(=O)CSCn1nnc2c(=O)[nH]c(Cc3ccc(F)cc3)nc21`, the survival is 55% (inactive).

With `O=C(c1ccc(Cl)cc1)n1nc(-c2cccnc2)nc1NCc1ccc(F)cc1`, the survival was 43% (active).

Turning to `CCN1Cc2cccc(C(=O)Nc3ccc(F)cc3)c2C1=O`, the survival was 129% (inactive).

For `CC(C)CCNC(=O)c1ccc(Cn2c(=O)c3cccn3c3cccnc32)cc1`, the survival was 64% (inactive).

Consider `CCOC(=O)c1c(NC(=O)c2cc(Cl)ccc2Cl)sc2c1CCCC2`, for which the survival is 72% (inactive).

Regarding `CCOc1ccc(N(CC)S(=O)(=O)N2CCCC(C(=O)Nc3ccc(NC(C)=O)cc3)C2)cc1` (stereo not drawn), the survival is 84% (inactive).

In the case of `CCOc1ccc(NC(=O)Cn2c(=O)n(-c3ccccc3)c(=O)c3c4c(sc32)CCCC4)cc1`, the survival is 90% (active).

Turning to `COc1cc(CN2CCN(C(=O)c3cccc4ccccc34)CC2)cc(OC)c1OC`, the survival is 72% (inactive).

`COc1ccc(NC(=O)C(C)n2nc(-c3ccc(C)c(C)c3)ccc2=O)cc1OC` (stereo not drawn): the survival was 69% (inactive).

For the molecule `Cc1ccc(C)c(NC(=O)CSc2nnc3[nH]c(=O)cc(-c4ccccc4)n23)c1`, the survival was 105% (inactive).

As to `COc1cccc2sc(N3CCN(C(=O)CCS(=O)(=O)c4ccc(F)cc4)CC3)nc12`, the survival is 66% (inactive).

On to `Cc1ccc(-n2nc(C(=O)N3CCN(c4ccccc4F)CC3)c(=O)n(C)c2=O)cc1`, for which the survival was 93% (inactive).

`CCCCN(CC)CCCNC(=O)c1cn(C)c(=O)c2c1c1ccccc1n2C`: the survival was 139% (inactive).

Regarding `COc1ccc(CNCCSc2nnnn2-c2ccccc2)c(OC)c1`, the survival was 49% (inactive).

Consider `CC1=C(C(=O)Nc2ccccc2C)C(c2cccnc2)n2nc(SCc3ccccc3F)nc2N1` (stereo not drawn), for which the survival is 60% (inactive).

Turning to `COc1cccc(N2CCN(S(=O)(=O)c3ccc(-c4ccno4)cc3OC)CC2)c1`, the survival was 64% (inactive).

`CC(CNC(=O)CCn1c(=O)c2cccn2c2ccc(F)cc21)c1ccccc1` (stereo not drawn): the survival was 34% (active).

`CCN(c1ccccc1)S(=O)(=O)c1ccc(NC(=O)c2nc(SC)ncc2Cl)cc1`: the survival was 55% (inactive).

`CCOC(=O)c1c(S(=O)(=O)N2CCC(C(=O)Nc3ccc(OCC)cc3)CC2)c(C)n(C)c1C`: the survival is 99% (inactive).

As for `COc1ccc(OC)c(C2c3c(-c4ccc(Br)cc4)n[nH]c3C(=O)N2c2ccc(Cl)cc2)c1` (stereo not drawn), the survival was 89% (inactive).

On to `CCC(C(=O)Nc1cccc(Cl)c1C)n1nc(C)c2sc3ccccc3c2c1=O` (stereo not drawn), for which the survival is 72% (inactive).

As for `Cc1ccc(OCCSc2nc3ccccc3n2CCC(=O)O)cc1C`, the survival was 47% (active).

For the molecule `CC(C)c1ccc(Nc2ncnc3onc(-c4ccc(F)cc4)c23)cc1`, the survival was 80% (inactive).

As for `O=C(NCCc1nc2ccccc2[nH]1)c1ccc(F)cc1`, the survival was 81% (inactive).

With `CC(=O)c1c(C)oc2c1cc(NS(=O)(=O)c1ccc(Cl)c(C)c1)c1ccccc12`, the survival is 70% (inactive).

In the case of `COc1ccc(N2CCN(c3ccc(-c4nc(-c5cccc(C)c5)no4)cc3[N+](=O)[O-])CC2)cc1`, the survival is 75% (inactive).
